Assay results from PubChem BioAssay AID1159580 (chemical genetic matrix, 2015).
The campaign covered roughly 5,500 compounds. About 2,000 (36%) were called active. Roughly 18% stayed inconclusive and do not appear here. No stated cut-off is given here; in the data, active means normalized growth mostly below about 0.91 (no sharp cut-off); inconclusive means no clear call, values can overlap the other calls; inactive means mostly above about 0.92. The list shows a part of the results.

Test: chemical genetic growth profiling, strain panel (AID 1159580);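 further: tested at 20 µM; growth read once vehicle control cultures reached saturation at 30 °C; 1 = growth at the plate median or of vehicle wells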
Details: growth OD
[1] = S. cerevisiae deletion strains, locus YHR030C, strain SLT2, stronger effect = lower value
[2] = S. cerevisiae deletion strains, locus YJL095W, strain BCK1, stronger effect = lower value

Measured: normalized growth

CC(C)(C)[C@]1(O)CCN2C[C@H]3c4ccccc4CCc4cccc(c43)[C@@H]2C1
inactive: S. cerevisiae deletion strains, locus YAL040C, strain CLN3, stronger effect = lower value 0.999 | S. cerevisiae deletion strains, locus YDR363W, strain ESC2, stronger effect = lower value 0.994 | S. cerevisiae deletion strains, locus YER002W, strain NOP16, stronger effect = lower value 0.993 | S. cerevisiae deletion strains, locus YMR263W, strain SAP30, stronger effect = lower value 1 | S. cerevisiae deletion strains, locus YNL128W, strain TEP1, stronger effect = lower value 1.01 | S. cerevisiae deletion strains, locus YNL175C, strain NOP13, stronger effect = lower value 1.03 | S. cerevisiae deletion strains, locus YNL197C, strain WHI3, stronger effect = lower value 1.02 | S. cerevisiae deletion strains, locus YNL224C, strain SQS1, stronger effect = lower value 1.02 | S. cerevisiae deletion strains, locus YNL322C, strain KRE1, stronger effect = lower value 1.01 | S. cerevisiae deletion strains, locus YOR083W, strain WHI5 (second series), stronger effect = lower value 1.05

OC[C@@H](O)[C@H](O)[C@@H](O)[C@H](O)CO
inactive: [1] 0.974 | S. cerevisiae deletion strains, locus YHR079C, strain IRE1, stronger effect = lower value 0.995 | [2] 1 | S. cerevisiae deletion strains, locus YJR066W, strain TOR1, stronger effect = lower value 0.936 | S. cerevisiae deletion strains, locus YLR113W, strain HOG1, stronger effect = lower value 0.959 | S. cerevisiae deletion strains, locus YNL183C, strain NPR1, stronger effect = lower value 0.941 | S. cerevisiae deletion strains, locus YOR231W, strain MKK1, stronger effect = lower value 0.991 | S. cerevisiae deletion strains, locus YPL256C, strain CLN2, stronger effect = lower value 0.964

C[C@]12CCC3C(CC[C@H]4C[C@@H](Cl)CC[C@]34C)C1CCC2=O (stereo partly specified)
inactive: S. cerevisiae deletion strains, locus YBR021W, strain FUR4, stronger effect = lower value 0.947 | S. cerevisiae deletion strains, locus YBR229C, strain ROT2, stronger effect = lower value 1.03 | S. cerevisiae deletion strains, locus YCL029C, strain bik1, stronger effect = lower value 0.968 | S. cerevisiae deletion strains, locus YDL035C, strain GPR1, stronger effect = lower value 0.921 | S. cerevisiae deletion strains, locus YDL074C, strain BRE1, stronger effect = lower value 0.87 | S. cerevisiae deletion strains, locus YDL101C, strain DUN1, stronger effect = lower value 0.997 | S. cerevisiae deletion strains, locus YDL134C, strain PPH21, stronger effect = lower value 0.977 | S. cerevisiae deletion strains, locus YDL185W, strain tfp1, stronger effect = lower value 1.02 | S. cerevisiae deletion strains, locus YDL192W, strain arf1, stronger effect = lower value 0.956 | S. cerevisiae deletion strains, locus YDR101C, strain arx1, stronger effect = lower value 1.01 | S. cerevisiae deletion strains, locus YDR150W, strain NUM1, stronger effect = lower value 1.01 | S. cerevisiae deletion strains, locus YDR162C, strain NBP2, stronger effect = lower value 0.885 | S. cerevisiae deletion strains, locus YDR318W, strain mcm21, stronger effect = lower value 0.981 | S. cerevisiae deletion strains, locus YDR388W, stronger effect = lower value 1.02 | S. cerevisiae deletion strains, locus YDR502C, strain sam2, stronger effect = lower value 0.988 | S. cerevisiae deletion strains, locus YER110C, stronger effect = lower value 1.02 | S. cerevisiae deletion strains, locus YER155C, strain BEM2, stronger effect = lower value 1.02 | S. cerevisiae deletion strains, locus YER167W, strain BCK2, stronger effect = lower value 0.983 | S. cerevisiae deletion strains, locus YGL078C, strain dbp3, stronger effect = lower value 0.99 | S. cerevisiae deletion strains, locus YGL086W, strain mad1, stronger effect = lower value 0.959 | S. cerevisiae deletion strains, locus YGL248W, strain PDE1, stronger effect = lower value 0.972 | S. cerevisiae deletion strains, locus YGR078C, strain PAC10, stronger effect = lower value 0.951 | S. cerevisiae deletion strains, locus YGR135W, strain pre9, stronger effect = lower value 0.997 | S. cerevisiae deletion strains, locus YGR252W, strain gcn5, stronger effect = lower value 0.993 | [1] 1.02 | S. cerevisiae deletion strains, locus YHR079C, strain IRE1 (second series), stronger effect = lower value 1.02 | S. cerevisiae deletion strains, locus YHR094C, strain hxt1, stronger effect = lower value 1.02 | S. cerevisiae deletion strains, locus YHR129C, strain ARP1, stronger effect = lower value 0.987 | S. cerevisiae deletion strains, locus YHR200W, strain rpn10, stronger effect = lower value 0.951 | S. cerevisiae deletion strains, locus YIL066C, strain RNR3, stronger effect = lower value 0.957 | S. cerevisiae deletion strains, locus YIL073C, strain SPO22, stronger effect = lower value 1.05 | S. cerevisiae deletion strains, locus YIL125W, strain kgd1, stronger effect = lower value 1 | S. cerevisiae deletion strains, locus YIR030C, strain dcg1, stronger effect = lower value 1.02 | [2] 0.952 | S. cerevisiae deletion strains, locus YJL134W, strain LCB3, stronger effect = lower value 1.02 | S. cerevisiae deletion strains, locus YJL168C, strain set2, stronger effect = lower value 1.04 | S. cerevisiae deletion strains, locus YJL187C, strain SWE1 (second series), stronger effect = lower value 0.993 | S. cerevisiae deletion strains, locus YJR043C, strain POL32, stronger effect = lower value 0.925 | S. cerevisiae deletion strains, locus YKL009W, strain mrt4, stronger effect = lower value 1.02 | S. cerevisiae deletion strains, locus YKL068W, stronger effect = lower value 1.01 | S. cerevisiae deletion strains, locus YKL085W, strain MDH1 (second series), stronger effect = lower value 0.998 | S. cerevisiae deletion strains, locus YKL085W, strain MDH1, stronger effect = lower value 0.998 | S. cerevisiae deletion strains, locus YKR001C, strain vps1, stronger effect = lower value 0.937 | S. cerevisiae deletion strains, locus YLR039C, strain RIC1, stronger effect = lower value 0.769 | S. cerevisiae deletion strains, locus YLR058C, strain SHM2, stronger effect = lower value 0.984 | S. cerevisiae deletion strains, locus YLR102C, strain apc9, stronger effect = lower value 1.01 | S. cerevisiae deletion strains, locus YLR268W, strain sec22, stronger effect = lower value 0.982 | S. cerevisiae deletion strains, locus YLR330W, strain CHS5, stronger effect = lower value 0.987 | S. cerevisiae deletion strains, locus YLR371W, strain rom2, stronger effect = lower value 0.99 | S. cerevisiae deletion strains, locus YLR418C, strain cdc73, stronger effect = lower value 0.849 | S. cerevisiae deletion strains, locus YML016C, strain PPZ1, stronger effect = lower value 1.01 | S. cerevisiae deletion strains, locus YML032C, strain rad52, stronger effect = lower value 0.993 | S. cerevisiae deletion strains, locus YML124C, strain tub3, stronger effect = lower value 1.02 | S. cerevisiae deletion strains, locus YMR078C, strain ctf18, stronger effect = lower value 1.03 | S. cerevisiae deletion strains, locus YMR223W, strain ubp8, stronger effect = lower value 0.999 | S. cerevisiae deletion strains, locus YMR307W, strain GAS1, stronger effect = lower value 1.06 | S. cerevisiae deletion strains, locus YNL067W, strain RPL9B, stronger effect = lower value 0.986 | S. cerevisiae deletion strains, locus YNL233W, strain BNI4, stronger effect = lower value 0.969 | S. cerevisiae deletion strains, locus YNL250W, strain rad50, stronger effect = lower value 1.03 | S. cerevisiae deletion strains, locus YNL271C, strain bni1, stronger effect = lower value 1.01 | S. cerevisiae deletion strains, locus YNL298W, strain CLA4, stronger effect = lower value 0.967 | S. cerevisiae deletion strains, locus YNR052C, strain pop2, stronger effect = lower value 0.976 | S. cerevisiae deletion strains, locus YOL006C, strain TOP1, stronger effect = lower value 0.863 | S. cerevisiae deletion strains, locus YOL012C, strain htz1 0.88 | S. cerevisiae deletion strains, locus YOL147C, strain pex11, stronger effect = lower value 0.972 | S. cerevisiae deletion strains, locus YOR061W, strain CKA2, stronger effect = lower value 1.02 | S. cerevisiae deletion strains, locus YOR069W, strain VPS5, stronger effect = lower value 1.01 | S. cerevisiae deletion strains, locus YOR136W, strain idh2, stronger effect = lower value 1 | S. cerevisiae deletion strains, locus YOR144C, strain elg1, stronger effect = lower value 1.01 | S. cerevisiae deletion strains, locus YOR316C, strain cot1, stronger effect = lower value 1.02 | S. cerevisiae deletion strains, locus YPR119W, strain clb2, stronger effect = lower value 1.03 | S. cerevisiae deletion strains, locus YPR141C, strain kar3, stronger effect = lower value 1.03 | S. cerevisiae deletion strains, locus YPR163C, strain tif3, stronger effect = lower value 0.969 | S. cerevisiae deletion strains, locus YPR167C, strain met16, stronger effect = lower value 0.996 | S. cerevisiae deletion strains, strain wtn01, stronger effect = lower value 0.967 | S. cerevisiae strains, strain wild type, stronger effect = lower value 0.909
active: S. cerevisiae deletion strains, locus YNL307C, strain MCK1, stronger effect = lower value 0.888 | S. cerevisiae deletion strains, locus YOR184W, strain ser1, stronger effect = lower value 0.733
